Screens (PubChem BioAssay)
Hits are enriched below; roughly 4.6% of the tested compounds scored in any of these assays.
sEH inhibitor = blocks human soluble epoxide hydrolase activity; P34913; recombinant human sEH enzymatic activity assay; inhibition, % at 2 µM; 0.34% of 91,000 active; AID 707; in the data active means inhibition above about 80%
Cav32 inh = human Cav3.2 channel inhibition, primary screen | O95180 | Cav3.2-expressing cells, Fluo-4 calcium fluorescence FDSS; active compounds read low | B-score at 10 µM | 4% of 100,000 active | AID 449739;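 active means single-dose well whose peak fluorescence ratio is a statistical outlier from its plate by either plate-standardised score or position-corrected B-score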
IL1B NFkB pot = enhances IL-1B driven NFkB nuclear translocation. activation, % at 2 µM. HUVEC IL-1B NFkB p65 nuclear translocation imaging. 0.3% of 94,000 active;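 active means activation above 40%, about the mean plus 3 SD, also judged a hit on visual image review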;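 further: percent activation is computed from the nuclear over cytoplasmic p65 intensity ratio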
IL1B cytotox = toxic to HUVEC cells under IL-1B stimulation. HUVEC cell count loss, Hoechst imaging, IL-1B stimulated. cell count reduction, % at 2 µM. 0.41% of 94,000 active;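 active means cell count reduction more than 3 SD above the screen-wide mean, cut at about 70% in these data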
sEH act = increases human soluble epoxide hydrolase activity. P34913. purified human sEH enzymatic activity, activator screen. activation, % at 2 µM. 0.04% of 91,000 active. AID 717; in the data active means activation above about 37%
NFkB transloc inh = blocks IL-1B driven NFkB nuclear translocation in HUVEC cells; 0.43% of 94,000 active; inhibition, % at 2 µM; HUVEC IL-1B NFkB p65 nuclear translocation imaging;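 active means inhibition above about 30% together with a positive call from visual inspection of the well image, limit read from the data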;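 further: nuclear over cytoplasmic p65 intensity ratio measured by imaging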
A number is an active result; n = inactive; x = no result shown.

SMILES | sEH inhibitor | Cav32 inh | IL1B NFkB pot | IL1B cytotox | sEH act | NFkB transloc inh
CN(CC(=O)NCc1ccc(F)cc1)S(=O)(=O)c1cccc2nsnc12 | n | n | n | n | n | n
Cn1c(SCC(=O)NCCc2ccccc2)nnc1-c1ccco1 | n | n | n | n | n | n
CCOC(=O)CSc1ncc(OC)c(Sc2ccc(OC)cc2)n1 | x | -6.6 | x | x | x | x
O=C(NNC(=S)NC(=O)c1ccccc1[N+](=O)[O-])c1ccccc1 | n | n | n | n | n | n
COc1ccc(-c2cn(-c3ccc(C)cc3)c(=O)n2CC(=O)Nc2cccc(F)c2)cc1 | n | -5 | n | n | n | n
COc1ccc(NC(=O)C2CCCN(S(=O)(=O)c3cnc[nH]3)C2)cc1 (centres undefined) | x | n | n | n | x | n
CCN(CC)c1ccc2cc(C=O)c(=O)oc2c1 | n | -9.02 | 71.9 | n | n | n
CCOC(=O)Cc1csc(NS(=O)(=O)c2ccccc2)n1 | n | n | n | n | n | n
O=C1c2ccccc2NC(c2ccc(Cl)cc2Cl)N1O (centres undefined) | n | n | n | n | n | n
CCN(CC)S(=O)(=O)c1cccc(NC(=O)Nc2cccc(C(F)(F)F)c2)c1 | n | -5.8 | n | n | n | n
COc1cc(OC)cc(-c2nnc(SCC(=O)N3CCCc4ccccc43)o2)c1 | n | -4.3 | n | n | n | n
O=C(CSc1nnc(-c2ccncc2)n1Cc1ccco1)OC1CCCCC1 | n | n | x | x | n | x
COc1ccc(OC(=O)CCCN2C(=O)c3ccccc3C2=O)cc1 | n | n | n | 85.6 | n | n
CC1=CC(C)(C)N2C(=O)C3(SCC(=O)N3c3ccc(O)cc3)c3cc(C)cc1c32 (centres undefined) | x | -7.43 | n | n | x | n
C=CCCCCCCCCc1nc(=S)[nH][nH]1 | n | -5.2 | n | n | n | n
CCc1ccc(NC(=O)Cn2nc(C(F)(F)F)c3c2CCC3)cc1 | n | n | n | n | n | n
COc1ccc2nc(SCC(=O)Nc3ccc(S(=O)(=O)N4CCCC4)cc3)c(C#N)cc2c1 | n | n | n | n | n | n
CCOC(=O)c1sc(NC(=O)c2cc3c(s2)CCC(C)C3)nc1C (centres undefined) | n | n | n | n | n | n
Cc1cccc(N2CCN(C(=O)C3CCN(S(=O)(=O)c4cccc5cccnc45)CC3)CC2C)c1 (centres undefined) | n | x | n | n | n | n
N#Cc1c(NC(=O)c2ccc(Cn3cc(Br)cn3)o2)sc2c1CCCCC2 | n | n | n | n | n | n
CCN1CCN(C(=O)c2ccc(Cn3c(=O)[nH]c4cc(OC)c(OC)cc4c3=O)cc2)CC1 | n | n | n | n | n | n
Cc1ccc(C(=O)Nc2ccc(C(=O)/C=C/c3cccs3)cc2)cc1 | n | n | n | n | n | n
CC1=C(C(=O)Nc2ccccc2)C(c2ccco2)C(C#N)=C(SCC(=O)OC(C)C)N1 (centres undefined) | n | -4.9 | n | n | n | n
Cc1ccc(NC2c3ncccc3C(=O)N2C2CCCCC2)cc1 (centres undefined) | n | n | x | x | n | x
CCn1c(COc2ccccc2)nnc1SCC(=O)Nc1cc(OC)ccc1OC | n | n | n | n | n | n
SMILES | sEH inhibitor | Cav32 inh | IL1B NFkB pot | IL1B cytotox | sEH act | NFkB transloc inh
O=C(NC1CCCCC1)N1CCCCCCC1 | n | n | n | n | n | n
CN(C)c1ncnc2c1NC1=C(S2)C(=NCCCC(=O)O)CC(C)(C)C1 | n | n | n | n | n | n
CCOC(=O)CN1C=C(c2ccc3ccccc3n2)C(C[N+](=O)[O-])c2ccccc21 (centres undefined) | n | -4.9 | n | n | n | n
CC(C)[C@H](NS(=O)(=O)c1ccccc1)C(=O)OCn1nnc2ccccc2c1=O | n | n | n | n | n | n
O=C(CSc1nnc(-c2ccco2)n1Cc1ccccc1)OC1CCCCC1 | n | -6.2 | n | n | n | n
O=C(NC1CCN(Cc2ccccc2)CC1)C1CCCN(S(=O)(=O)c2cccc3nonc23)C1 (centres undefined) | n | x | n | n | n | 46
O=C(Cn1nc(Cc2cccnc2)c2ccccc2c1=O)NCc1ccc2c(c1)OCO2 | x | n | x | x | x | x
O=C(OCc1nc2ccccc2[nH]1)C12CC3CC(CC(C3)C1)C2 | n | -6.7 | n | n | n | n
O=C(Cn1nnc(-c2cccs2)n1)OC1CCCCC1 | n | n | n | n | n | n
Cc1ccc(NC(NC(=O)c2cccs2)C(Cl)(Cl)Cl)cc1 (centres undefined) | n | n | n | n | n | n
